{
  "source": "PubChem BioAssay (NCATS)",
  "note": "Inconclusive results are not listed. Values without a mark were called inactive. Activity calls are given as the source filed them. Calls follow the shape of the dose curve; as a rule, active = well fitted curve in the direction sought with a large enough effect; inconclusive = small, poorly fitted or top-dose-only effect, or another doubt; inactive = no such curve, though single readings can be large; an effect the other way counts as inactive or inconclusive.",
  "data": [
    {"tested_on": "not listed separately", "test": "Primary qHTS for inhibitors of nuclear receptor binding SET domain protein 2 (NSD2) in an isogenic RCH-ACV NSD2 p.E1099K mutant (9B) (AID 1645876); also: nearly all actives have a fitted effect of over 70% in size; as to activity change, negative = viability loss: % is scaled to controls: 0 for no effect and ±100 for the full control effect", "settings": "RCH-ACV NSD2 E1099K (9B) viability, CellTiter-Glo, 72 h; series mostly up to 44.9 µM; activity change, negative = viability loss: at the top concentration", "units": {"activity change, negative = viability loss": "%"}, "values": [
      {"smiles": "CCC[C@@H]1C[C@@H](C(=O)N[C@@H]([C@H]2O[C@H](SC)[C@H](O)[C@@H](O)[C@H]2O)[C@H](C)Cl)N(C)C1", "activity change, negative = viability loss": -6.39},
      {"smiles": "CC[C@H]1OC(=O)[C@H](C)[C@@H](O[C@H]2C[C@@](C)(OC)[C@@H](O)[C@H](C)O2)[C@H](C)[C@@H](O[C@@H]2O[C@H](C)C[C@H](N(C)C)[C@H]2O)[C@](C)(O)C[C@@H](C)CN(C)[C@H](C)[C@@H](O)[C@]1(C)O", "activity change, negative = viability loss": -26},
      {"smiles": "CC[C@H](CC[C@@H](C)[C@H]1CC[C@H]2[C@@H]3CC=C4C[C@@H](O)CC[C@]4(C)[C@H]3CC[C@]12C)C(C)C", "outcome": "inactive"},
      {"smiles": "COc1ccc([C@@H]2CC(=O)c3c(O)cc(O[C@@H]4O[C@H](CO[C@@H]5O[C@@H](C)[C@H](O)[C@@H](O)[C@H]5O)[C@@H](O)[C@H](O)[C@H]4O)cc3O2)cc1O", "outcome": "inactive"},
      {"smiles": "CN[C@@H]1[C@@H](O)[C@@H](O[C@@H]2[C@@H](O)[C@H](O[C@H]3O[C@H](CN)[C@@H](O)[C@H](O)[C@H]3O)[C@@H](N)C[C@H]2NC(=O)C(O)CN)OC[C@]1(C)O", "note": "(some centres undefined)", "activity change, negative = viability loss": -11.6},
      {"smiles": "CC(=O)NCCCS(=O)(=O)O", "outcome": "inactive [at 17.3 µM]"},
      {"smiles": "N[C@@H](Cc1cc(I)c(Oc2ccc(O)c(I)c2)c(I)c1)C(=O)O", "activity change, negative = viability loss": -25.1},
      {"smiles": "CN(C)CCOc1ccc(/C(=C(/CCCl)c2ccccc2)c2ccccc2)cc1", "activity change, negative = viability loss": -17.5},
      {"smiles": "C=CC[N+]1([C@H]2C[C@H]3[C@@H]4CC[C@H]5C[C@H](O)[C@@H](N6CCOCC6)C[C@]5(C)[C@H]4CC[C@]3(C)[C@H]2OC(C)=O)CCCC1", "activity change, negative = viability loss": -6.96},
      {"smiles": "CC(C)Cc1ccc([C@@H](C)C(=O)NS(C)(=O)=O)cc1", "outcome": "inactive"}
    ]},
    {"tested_on": "not listed separately", "test": "Primary qHTS for inhibitors of nuclear receptor binding SET domain protein 2 (NSD2) in an RCH-ACV wild type WT cells (2C) (AID 1645877); also: nearly all actives have a fitted effect of over 70% in size; as to activity change, negative = cell killing: % is scaled to controls: 0 for no effect and ±100 for the full control effect", "settings": "RCH-ACV NSD2 WT (2C) viability, CellTiter-Glo, 72 h; series mostly up to 44.9 µM; activity change, negative = cell killing: at the top concentration", "units": {"activity change, negative = cell killing": "%"}, "values": [
      {"smiles": "CCC[C@@H]1C[C@@H](C(=O)N[C@@H]([C@H]2O[C@H](SC)[C@H](O)[C@@H](O)[C@H]2O)[C@H](C)Cl)N(C)C1", "activity change, negative = cell killing": -6.41},
      {"smiles": "CC[C@H]1OC(=O)[C@H](C)[C@@H](O[C@H]2C[C@@](C)(OC)[C@@H](O)[C@H](C)O2)[C@H](C)[C@@H](O[C@@H]2O[C@H](C)C[C@H](N(C)C)[C@H]2O)[C@](C)(O)C[C@@H](C)CN(C)[C@H](C)[C@@H](O)[C@]1(C)O", "activity change, negative = cell killing": -28},
      {"smiles": "CC[C@H](CC[C@@H](C)[C@H]1CC[C@H]2[C@@H]3CC=C4C[C@@H](O)CC[C@]4(C)[C@H]3CC[C@]12C)C(C)C", "activity change, negative = cell killing": -19.2},
      {"smiles": "COc1ccc([C@@H]2CC(=O)c3c(O)cc(O[C@@H]4O[C@H](CO[C@@H]5O[C@@H](C)[C@H](O)[C@@H](O)[C@H]5O)[C@@H](O)[C@H](O)[C@H]4O)cc3O2)cc1O", "outcome": "inactive"},
      {"smiles": "CC(=O)NCCCS(=O)(=O)O", "outcome": "inactive [at 17.3 µM]"},
      {"smiles": "N[C@@H](Cc1cc(I)c(Oc2ccc(O)c(I)c2)c(I)c1)C(=O)O", "activity change, negative = cell killing": -22.7},
      {"smiles": "C=CC[N+]1([C@H]2C[C@H]3[C@@H]4CC[C@H]5C[C@H](O)[C@@H](N6CCOCC6)C[C@]5(C)[C@H]4CC[C@]3(C)[C@H]2OC(C)=O)CCCC1", "activity change, negative = cell killing": 0.222},
      {"smiles": "CC(C)Cc1ccc([C@@H](C)C(=O)NS(C)(=O)=O)cc1", "activity change, negative = cell killing": 1.14}
    ]},
    {"target": "Rap guanine nucleotide exchange factor 3 (Homo sapiens) (UniProt O95398)", "sequence (O95398 whole entry, looked up)": "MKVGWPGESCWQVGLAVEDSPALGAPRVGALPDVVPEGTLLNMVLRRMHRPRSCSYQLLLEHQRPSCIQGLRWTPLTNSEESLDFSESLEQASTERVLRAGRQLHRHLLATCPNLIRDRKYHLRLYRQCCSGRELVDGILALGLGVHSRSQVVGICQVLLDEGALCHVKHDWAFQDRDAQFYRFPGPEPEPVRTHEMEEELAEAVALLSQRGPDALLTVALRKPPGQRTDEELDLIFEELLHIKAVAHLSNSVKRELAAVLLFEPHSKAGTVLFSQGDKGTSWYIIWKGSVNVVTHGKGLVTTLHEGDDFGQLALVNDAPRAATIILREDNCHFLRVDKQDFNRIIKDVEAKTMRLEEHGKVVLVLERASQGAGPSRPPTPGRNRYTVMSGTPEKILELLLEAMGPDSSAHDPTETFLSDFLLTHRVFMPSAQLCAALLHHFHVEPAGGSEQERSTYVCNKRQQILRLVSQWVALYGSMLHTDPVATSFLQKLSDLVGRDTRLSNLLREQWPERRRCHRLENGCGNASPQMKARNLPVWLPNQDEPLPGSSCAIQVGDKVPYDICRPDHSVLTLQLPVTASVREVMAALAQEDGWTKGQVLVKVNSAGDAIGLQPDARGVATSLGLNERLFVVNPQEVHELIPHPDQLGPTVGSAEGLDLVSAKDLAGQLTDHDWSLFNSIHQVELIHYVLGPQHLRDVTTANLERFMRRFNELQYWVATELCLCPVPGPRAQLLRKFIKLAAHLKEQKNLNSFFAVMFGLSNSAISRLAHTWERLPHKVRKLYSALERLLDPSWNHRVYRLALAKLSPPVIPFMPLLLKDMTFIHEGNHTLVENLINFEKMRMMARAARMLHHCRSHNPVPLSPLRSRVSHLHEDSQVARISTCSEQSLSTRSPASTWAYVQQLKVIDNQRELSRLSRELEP", "test": "Confirmatory qHTS for antagonist of cAMP-regulated guanine nucleotide exchange factor 3 (EPAC1) (AID 1645880);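 also: plate controls were DMSO only for no effect and full effect of the ATA control for full effect; nearly all actives have a fitted effect of over 55% in size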", "settings": "EPAC1 Rap1B-BODIPY-GDP exchange, fluorescence; series mostly up to 115 µM; activity, negative = inhibition: at the top concentration", "outline": "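Released BODIPY-GDP fluoresces less than Rap1-bound BODIPY-GDP; the signal is followed at 480/540 nm at 5-min intervals over 30 min, after 5 min at room temperature. Reactions contain 100 nM EPAC1, 250 nM RAP1B-BODIPY-GDP and 50 uM GDP; results are normalized to ATA and DMSO.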", "values": [
      {"smiles": "COc1cc(NCCCC(C)N)c2ncccc2c1", "note": "(centres undefined)", "activity, negative = inhibition": "-17.8%"},
      {"smiles": "CC(C)[C@@H](C)/C=C/[C@@H](C)[C@H]1CC[C@H]2/C(=C/C=C3\\C[C@@H](O)CC[C@@H]3C)CCC[C@]12C", "activity, negative = inhibition": "-15.5%"},
      {"smiles": "CSc1nc2cc(Oc3cccc(Cl)c3Cl)c(Cl)cc2[nH]1", "activity, negative = inhibition": "-15.6%"},
      {"smiles": "COc1ccc(/C=C/C(=O)O)cc1", "activity, negative = inhibition": "4.04%"},
      {"smiles": "COc1ccc2c(c1)N(C[C@H](C)CN(C)C)c1ccccc1S2", "activity, negative = inhibition": "-9.6% [at 62.4 µM]"},
      {"smiles": "O=C(NNCS(=O)(=O)O)c1ccncc1", "activity, negative = inhibition": "3.95%"},
      {"smiles": "CCOC(=O)Oc1c(OC)cc(C(=O)O[C@@H]2C[C@@H]3CN4CCc5c([nH]c6cc(OC)ccc56)[C@H]4C[C@@H]3[C@H](C(=O)OC)[C@H]2OC)cc1OC", "activity, negative = inhibition": "-7.67% [at 38.4 µM]"},
      {"smiles": "NC(=O)Oc1ccc(Cc2ccccc2)cc1", "activity, negative = inhibition": "2.26%"},
      {"smiles": "CCCCC(=O)O[C@H]1CC[C@H]2[C@@H]3CCc4cc(O)ccc4[C@H]3CC[C@]12C", "activity, negative = inhibition": "-6.62%"}
    ]},
    {"target": "Rap guanine nucleotide exchange factor 3 (Homo sapiens) (UniProt O95398)", "test": "Confirmatory qHTS for agonist of cAMP-regulated guanine nucleotide exchange factor 3 (EPAC1) (AID 1645881);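 also: EPAC1 catalysed release of BODIPY-GDP from Rap1B seen as fluorescence loss; nearly all actives have a fitted effect of over 75% in size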", "settings": "EPAC1 Rap1B BODIPY-GDP exchange fluorescence, 100% = cAMP control response; series mostly up to 154 µM; activation: at the top concentration", "values": [
      {"smiles": "COc1cc(NCCCC(C)N)c2ncccc2c1", "note": "(centres undefined)", "activation": "9.22%"},
      {"smiles": "C=CC(C)(O)CC/C=C(\\C)CCC=C(C)C", "note": "(centres undefined)", "activation": "-20.1%"},
      {"smiles": "CC(C)[C@@H](C)/C=C/[C@@H](C)[C@H]1CC[C@H]2/C(=C/C=C3\\C[C@@H](O)CC[C@@H]3C)CCC[C@]12C", "activation": "0.0854%"},
      {"smiles": "CSc1nc2cc(Oc3cccc(Cl)c3Cl)c(Cl)cc2[nH]1", "activation": "0.0832%"},
      {"smiles": "C=CC[C@@H]1/C=C(\\C)C[C@H](C)C[C@H](OC)[C@H]2O[C@@](O)(C(=O)C(=O)N3CCCC[C@H]3C(=O)O[C@H](/C(C)=C/[C@@H]3CC[C@@H](O)[C@H](OC)C3)[C@H](C)[C@@H](O)CC1=O)[C@H](C)C[C@@H]2OC", "activation": "-33.3%"},
      {"smiles": "COc1ccc(/C=C/C(=O)O)cc1", "activation": "7.61%"},
      {"smiles": "COc1ccc2c(c1)N(C[C@H](C)CN(C)C)c1ccccc1S2", "activation": "10.8% [at 83.5 µM]"},
      {"smiles": "O=C(NNCS(=O)(=O)O)c1ccncc1", "activation": "7.34%"},
      {"smiles": "O=C(O)c1cc(N=Nc2ccc(O)c(C(=O)O)c2)ccc1O", "activation": "-6.46%"},
      {"smiles": "CCOC(=O)Oc1c(OC)cc(C(=O)O[C@@H]2C[C@@H]3CN4CCc5c([nH]c6cc(OC)ccc56)[C@H]4C[C@@H]3[C@H](C(=O)OC)[C@H]2OC)cc1OC", "activation": "2.55% [at 51.3 µM]"},
      {"smiles": "NC(=O)Oc1ccc(Cc2ccccc2)cc1", "activation": "6.65%"},
      {"smiles": "CCCCC(=O)O[C@H]1CC[C@H]2[C@@H]3CCc4cc(O)ccc4[C@H]3CC[C@]12C", "activation": "0.693%"}
    ]}
  ]
}
